Compound activity (PubChem)
HPGD block = inhibitors of human 15-hydroxyprostaglandin dehydrogenase (HPGD); P15428; purified HPGD, NADH fluorescence kinetic, PGE2 substrate; Potency, µM, for the others: top-dose activity change, negative = inhibition, usual class: inhibitors; 150,000 compounds, 4.3% hits; note: potency is the fitted concentration of half-maximal effect; % is set by controls: 0 for no effect and ±100 for the full control effect
Target sequence (P15428 whole entry, looked up): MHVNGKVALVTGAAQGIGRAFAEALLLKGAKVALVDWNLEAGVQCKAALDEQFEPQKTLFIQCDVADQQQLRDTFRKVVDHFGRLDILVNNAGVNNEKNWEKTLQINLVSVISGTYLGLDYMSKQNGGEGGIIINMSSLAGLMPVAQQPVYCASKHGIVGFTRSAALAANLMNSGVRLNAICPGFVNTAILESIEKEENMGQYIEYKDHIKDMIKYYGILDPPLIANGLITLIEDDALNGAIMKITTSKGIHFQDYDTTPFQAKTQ
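20 nM HPGD preincubated 15 min at room temperature with compound in 50 mM Tris-HCl pH 8, 0.01% Tween 20. Started with 1 mM NAD+ and 30 uM prostaglandin E2; NADH fluorescence (360/450 nm) read 5 times over 30-s intervals, last minus first.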
ALDH1A1 block = ALDH1A1 (human) enzyme inhibition; P00352; Purified ALDH1A1, NADH fluorescence, propionaldehyde substrate; Potency, µM (titrated, usually from 75.3 µM), for inactives: at the top dose activity, negative = inhibition, hits mostly inhibitors; 220,000 compounds, 7.3% hits; AID 1030;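 note: potency is the fitted concentration of half-maximal effect; plate controls were no enzyme wells and a reference inhibitor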
Target sequence (P00352 whole entry, looked up): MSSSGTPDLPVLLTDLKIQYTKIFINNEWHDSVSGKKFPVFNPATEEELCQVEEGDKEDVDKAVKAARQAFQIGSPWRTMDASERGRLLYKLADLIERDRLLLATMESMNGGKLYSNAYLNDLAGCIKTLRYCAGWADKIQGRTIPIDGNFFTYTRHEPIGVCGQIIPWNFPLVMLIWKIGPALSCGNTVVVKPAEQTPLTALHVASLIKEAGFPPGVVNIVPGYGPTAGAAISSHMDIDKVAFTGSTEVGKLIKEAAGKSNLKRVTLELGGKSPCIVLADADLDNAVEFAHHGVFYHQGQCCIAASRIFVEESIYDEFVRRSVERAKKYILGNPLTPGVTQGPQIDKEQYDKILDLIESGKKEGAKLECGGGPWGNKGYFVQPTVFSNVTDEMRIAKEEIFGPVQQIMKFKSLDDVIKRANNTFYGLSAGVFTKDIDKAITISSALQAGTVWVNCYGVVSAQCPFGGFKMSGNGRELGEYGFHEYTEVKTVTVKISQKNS
PNC inhibitor = perinucleolar compartment assembly inhibition; 140,000 compounds, 3.1% hits; AID 2417; PC3M PTB-GFP, PNC prevalence imaging, 16 h; stronger effect = lower value; activity change (PNC), negative = inhibition, % at 10 µM;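 active = readout at or below -70, meaning at least 70% loss of cells showing the perinucleolar compartment, a nuclear body marking cancer cells; inconclusive = readout between -30 and a set limit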;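 note: plate controls were DMSO wells for no effect and camptothecin positive control wells for full effect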
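Compounds are pinned in duplicate onto adhered PC3M cells stably expressing GFP-tagged PTB and incubated 16 h at 37 C. Cells are then fixed, nuclei stained with Hoechst, and PNC-positive cells counted.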
HTT aggregate = reduces HttQ103-GFP aggregates in PC12 cells. PC12 HttQ103-GFP aggregates, Acumen cytometry, 40 h. 220,000 compounds, 1.1% hits. Potency, µM (doses to about 46.1 µM), for inactives: top-dose activity change, negative = inhibition, hits mostly inhibitors. AID 1688; active = well fitted curve in the direction sought with a large enough effect; inconclusive = small, poorly fitted or top-dose-only effect, or another doubt; inactive = no such curve, though single readings can be large; an effect the other way counts as inactive or inconclusive; note: potency is the fitted concentration of half-maximal effect; % is set by controls: 0 for no effect and ±100 for the full control effect; nearly all actives have a fitted effect of over 60% in size
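PC12 cells stably carrying ecdysone-inducible HTT exon 1 Q103–GFP were induced with tebufenozide (100 nM final) and treated with library compounds in titration. GFP aggregates in lysates were counted by laser scanning cytometry.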
RGS12 GoLoco inh = blocks human Gai1 binding to RGS12 GoLoco peptide, red readout; Potency, µM (highest dose often 61.6 µM), without a hit: at the top dose activity, negative = inhibition, actives largely listed as inhibitors; AID 880; P63096; Gai1:RGS12 GoLoco peptide FP, rhodamine, 10 min; 230,000 compounds, 0.44% hits; active = well fitted inhibition curve with a large enough effect, not every such curve was filed as active; inactive = no such curve, though single readings can be large or run the other way; note: potency is the fitted concentration of half-maximal effect; % is set by controls: 0 for no effect and ±100 for the full control effect; nearly all actives have a fitted effect of over 30% in size
HTT ATP protect = cytoprotection in Huntington HTT-Q103 PC12 cell model | Potency, µM (top dose mostly 56.4 µM), for the others: cytoprotection (ATP increase), actives largely listed as activators | PC12 HTT-Q103 induced, cytoprotection, ATP luminescence, 40 h | 230,000 compounds, 0.14% hits; active = well fitted curve in the direction sought with a large enough effect; inconclusive = small, poorly fitted or top-dose-only effect, or another doubt; inactive = no such curve, though single readings can be large; an effect the other way counts as inactive or inconclusive; note: potency is the fitted concentration of half-maximal effect; % of control where 0% means no effect; nearly all actives have a fitted effect of over 45% in size
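PC12 cells stably carrying ecdysone-inducible Htt exon 1 (Q103)–GFP were induced with 100 nM tebufenozide (final) alongside library compounds in a dose series. Cytoprotection was scored as retained ATP by ATPlite luminescence.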
* marks the source's active call; other numbers are inactive results; ? = inconclusive; nt = not tested or not shown; [ ] = dose if it differs, or a comment. Shown are actives, neighbours in structure and some others; about 11% of the full set was active somewhere. Unless noted, calls come from the whole dose curve; as a rule, active = well fitted inhibition curve with a large enough effect (not every such curve was filed as active); inconclusive = small, poorly fitted or top-dose-only effect, or another doubt; inactive = no such curve, though single readings can be large or run the other way.

SMILES	HPGD block	ALDH1A1 block	PNC inhibitor	HTT aggregate	RGS12 GoLoco inh	HTT ATP protect
CS(=O)(=O)OCC(O)C(O)COS(C)(=O)=O (stereo not given)	nt	nt	nt	-10%	nt	-18%
NC(=O)C1CCN(C2CC(=O)N(c3ccc(F)c(Cl)c3)C2=O)CC1 (stereo not given)	-11%	25µM*	13	7%	-10%	-10%
CCOc1ccc(C(=O)CCNC(Cc2cnc[nH]2)C(=O)O)cc1 (stereo not given)	-3%	1.6µM*	21	3%	2%	-15%
CC(C)c1ccc(-n2c(-c3ccccc3)c[n+]3c2CCc2ccccc2-3)cc1	nt	?	nt	1.6µM*	-7%	-54%[10 µM]
OC(CNCC(c1ccco1)N1CCCCC1)c1ccccc1 (stereo not given)	2%	18µM*	-127*	5%	-15%	12%[10 µM]
Clc1ccc(OCc2nn3c(-c4ccccc4)nnc3s2)c(Cl)c1	?	?	?	8%	4%	3%[10 µM]
CN1CCN(C(=S)c2ccc(N(C)C)cc2)CC1	16µM*	28µM*	15	-10%	-18%	6%[10 µM]
COCC(=O)Nc1cc(=O)n(C)c(=O)n1C	-7%	6%	-84*	-8%	-9%	-1%[10 µM]
O=C(CSc1nc2cccnc2n1Cc1ccccc1)NCc1ccco1	32µM*	25µM*	31	-8%	8%	6%[10 µM]
CCOc1ccc(C(=O)CSc2nnc3ccccn23)cc1	-4%	6%	27	9%	6%	-8%
Cc1ccccc1SCCNC(=O)CCc1ccccc1	nt	-4%	nt	-7%	10%	-28%
OC(C#CCN1CCCCC1)c1ccccc1 (stereo not given)	-3%	17%	10	?	1%	-15%
O=C1COc2ccc(C(=O)CSc3nnc(Cc4cccs4)n3-c3ccccc3)cc2N1	-26%	3.2µM*	?	8%[9.22 µM]	1%	0%
Cc1ccccc1NC(=O)c1ccc(CN(c2ccccc2)S(=O)(=O)c2ccccc2)cc1	-25%	33%	-134*	-11%	-6%	30%[10 µM]
COc1ccc(OC)c(N=CC2=C(O)CC(C)(C)CC2=O)c1	-20%	13µM*	-29	4%	14%	-25%
O=S(=O)(O)c1cc(O)c2c(O)c(N=Nc3cccc4ccccc34)c(S(=O)(=O)O)cc2c1	-13%	6%[13.5 µM]	nt	nt	44%[14.2 µM]	-2%[10 µM]
Cc1c2c(nc3ccccc13)CCC(C)C2 (stereo not given)	nt	?	nt	-20%	0%	7%
NNS(=O)(=O)c1cc(C(=O)O)cc(C(=O)O)c1	-5%	-10%[13.5 µM]	nt	nt	7%[14.2 µM]	0%[10 µM]
Cn1c(C(=O)N2CCN(c3ccc(F)cc3)CC2)cc2c(=O)n(C)c3ccccc3c21	nt	nt	nt	nt	nt	-5%
CCOC(=O)N1CCC(N2C(=O)c3ccccc3C2Nc2ccccc2C)CC1 (stereo not given)	-3%	?	?	-16%	3%	-13%
CC1=CCC(C(=O)O)C(C(=O)Nc2nc3ccc(S(C)(=O)=O)cc3s2)C1 (stereo not given)	-17%	0.22µM*	6	-2%	-20%	12%[10 µM]
O=[N+]([O-])c1cccc(-c2nc3ccccc3s/c2=N/O)c1	nt	-6%	nt	2%[9.22 µM]	-3%	3%[10 µM]
COc1cc2c(cc1OC)C(CC#N)=NC(C)(C)C2	-11%	2µM*	25	?	9%	-12%[10 µM]
COc1cccc(NC(=S)N(CCCN2CCOCC2)Cc2cn(C)c3ccccc23)c1	-16%	?	?	11µM*	-1%	-53%[10 µM]
CCOc1ccc(CN2CCCC(CNC(=O)c3ccc(F)cc3)C2)cc1CO (stereo not given)	nt	2%	nt	-8%[9.22 µM]	29%	-5%[10 µM]
SMILES	HPGD block	ALDH1A1 block	PNC inhibitor	HTT aggregate	RGS12 GoLoco inh	HTT ATP protect
CC1CCN(C(=O)c2ccc3c(c2NCCO)C(=O)c2ccccc2C3=O)CC1	22µM*	?	?	-19%	161%	-10%
COc1cccc(-n2nc(-c3ccnn3-c3ccc(C)cc3)c(=O)n(C)c2=O)c1	-24%	40µM*	?	-10%	11%	-16%
O=C(CNCC1CCCO1)Nc1ccccc1-n1cccc1 (stereo not given)	-3%	?	?	2%	1%	18%[10 µM]
CC(=O)N1CCC2(CC1)CCN(C(=O)Nc1cccc(C#N)c1)CC2	-1%	-3%	nt	nt	8%	?
COC(=O)c1c(NC(=O)CCC(=O)O)sc(Cc2ccccc2)c1C	nt	nt	nt	-13%[9.22 µM]	10%	-6%[10 µM]
NS(=O)(=O)c1ccc(NC(=S)NCc2ccc3c(c2)OCO3)cc1	nt	22µM*	nt	?	4%	3%[10 µM]
CCOc1ccccc1-n1c(SCC(=O)NC)nnc1-c1ccco1	-5%	7%	?	1%	3%	-16%
CC(=O)c1cccc(NC(=O)C(CC(C)C)NC(=O)C2CCCCC2)c1 (stereo not given)	nt	6%	nt	-7%	7%	-15%
Clc1ccc2c(c1)C(C1=NCCN1)c1ccccc1CS2 (stereo not given)	0%	14%	?	-3%	-2%	nt
Cc1ccc(S(=O)(=O)NC(C)(C)CSc2nncn2N)cc1	-7%	-8%	-19	2.8µM*	-8%	?
COCCn1c(=O)cnc2cnc(OCc3ccccc3)nc21	-10%	-3%	nt	nt	7%	19%
Fc1ccccc1CSc1ncn[nH]1	-6%	-3%	-100*	-11%	3%	4%[10 µM]
COc1ccc(CNc2ncncc2-c2ccoc2)c(OC)c1	nt	?	nt	nt	67%	-31%
O=C(NCC1CCCO1)c1nc2c(nnn2Cc2ccc(F)cc2)c(=O)[nH]1 (stereo not given)	14µM*	1%	-16	-11%	-8%	-18%
O=C1C=C(c2ccccc2)C[C@H](c2cccs2)[C@H]1n1nnc([N+](=O)[O-])n1	-20%	10µM*	-29	?	5%	-24%[10 µM]
COc1ccccc1/C=N/NC(=O)c1ccc(Cn2nc([N+](=O)[O-])cc2C)cc1	?	14µM*	17	13%	7%	nt
COc1ccc(CNc2ncnc3ccc(-c4cccc(C#N)c4)cc23)c(OC)c1	nt	?	nt	nt	7%	-99%
O=C(Nc1ccc(F)cc1)Nc1cc(OCC(F)(F)F)cc(OCC(F)(F)F)c1	-4%	9%	17	3.5µM*	8%	-67%[10 µM]
Nc1nc(-c2ccc3ccccc3c2)cc(-c2cc(-c3ccc4ccccc4c3)nc(N)n2)n1	-3%	7%[13.5 µM]	nt	nt	3%[14.2 µM]	-7%[10 µM]
CN(C)Cc1cc(C(C)(C)C)c(O)c(C(C)(C)C)c1	-2%	?	3	12%	4%	-7%
COc1ccc2nc3c(nc2c1)C(=O)c1ccccc1-3	-4%	3%	nt	nt	nt	nt
CCOC(=O)c1c(NC(=O)CSc2ncnc3ccccc23)sc(C(C)=O)c1C	?	-15%	35	-22%	25%	2.5µM*
O=C(O/N=C/C1=C(Cl)c2ccccc2CC1)c1ccc(F)cc1	-9%	4%	33	12%	-4%	4%
